Hit rate of the full screen: of about 5,600 compounds, about 3,100 (55%) were called active. Inconclusive results (about 3%) are left out. So high a share suggests a set chosen from earlier hits. Not all results are given here. A number with no mark means an inactive call.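 The calls were made as follows: active = mean loss of cell viability signal at or above a set limit, and enough replicates individually reaching it; inconclusive = meets only the mean limit or only the replicate share; inactive = meets neither condition.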

The nature of this test: viability loss of mouse 3T3 cells – cell-based, cherry-pick, single point, set 2, cytotoxicity control, confirmation (AID 651744).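 Also: 0% = median of neutral control wells and 100% = median of positive control wells.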 To be noted: NIH/3T3 viability, CellTiter-Glo ATP luminescence, 90 h; at 24.9 µM; active compounds read high.
As to `C[C@@H]1CN([C@@H](C)CO)C(=O)c2cc(NC(=O)Nc3cccc4ccccc34)ccc2O[C@@H](C)CCCCO[C@H]1CN(C)Cc1ccccc1`, the inhibition (as a rule, the change of the read-out against control, counted positive when it falls) is 104% (active). For `C[C@@H]1CN([C@H](C)CO)C(=O)c2cc(NS(=O)(=O)c3cccs3)ccc2O[C@@H](C)CCCCO[C@H]1CN(C)Cc1ccc(C(F)(F)F)cc1`, the inhibition was 103% (active). With `CC(C)CC#Cc1ccc2c(c1)O[C@H](CN(C)Cc1ccccc1F)[C@@H](C)CN([C@@H](C)CO)S2(=O)=O`, the inhibition is 105% (active).

Consider `N#C[C@@H]1[C@@H](c2ccc(/C=C/c3ccccc3)cc2)[C@@H](CO)N1C(=O)C1CC1`, for which the inhibition was 48.2% (active). With `C[C@@H]1CN([C@@H](C)CO)S(=O)(=O)c2ccc(C#CCC3CCCC3)cc2O[C@H]1CN(C)C(=O)CC1CC1`, the inhibition was 104% (active).

In the case of `O=C(c1ccccn1)N1CC[C@@H]2[C@H]1c1cc(-c3ccccc3)ccc1N[C@@H]2CO`, the inhibition is 7.5%. With `COc1ccc(CCN(C)C(=O)C2CCCN(Cc3ccc(OC)c(OC)c3)C2)cc1OC` (stereo unspecified), the inhibition is 2.44%. As to `C[C@@H]1CN([C@@H](C)CO)C(=O)c2cc(NC(=O)Nc3cccc4ccccc34)ccc2O[C@H]1CN(C)Cc1ccc(Cl)c(Cl)c1`, the inhibition is 18.8%.

For the compound `O=C(Cc1ccccc1)N1CC[C@H]2[C@H](CO)Nc3ccc(-c4ccccc4F)cc3[C@H]21`, the inhibition was 48.1% (active). As for `C[C@H](CO)N1C[C@H](C)[C@H](CN(C)Cc2ccc(-c3ccccc3)cc2)Oc2ccc(NC(=O)Nc3ccc(F)cc3)cc2CC1=O`, the inhibition was 103% (active). Regarding `N#C[C@H]1[C@@H](c2ccc(C3=CCCCC3)cc2)[C@@H](CO)N1C(=O)NC1CCCCC1`, the inhibition was 60.1% (active). On to `C[C@@H]1CCCCO[C@H](CN(C)C(=O)Nc2ccc(C(F)(F)F)cc2)[C@H](C)CN([C@H](C)CO)C(=O)c2cc(NC(=O)Nc3ccc(C(F)(F)F)cc3)ccc2O1`, for which the inhibition was -27.4%. Under `CC(C)CC#Cc1ccc2c(c1)O[C@H](CN(C)S(=O)(=O)c1cccc(F)c1)[C@@H](C)CN([C@@H](C)CO)S2(=O)=O` stands 105% (active); under `CC(C)NC(=O)N1[C@H](C#N)[C@H](c2ccc(C#CC3CCCCC3)cc2)[C@H]1CO`, 67.4% (active).

Regarding `C[C@@H]1CCCCO[C@H](CN(C)Cc2ccccc2)[C@@H](C)CN([C@@H](C)CO)C(=O)c2cc(NC(=O)Nc3ccc(F)cc3)ccc2O1`, the inhibition was 103% (active). Take `C[C@H](O)C#Cc1ccc([C@H]2[C@H]3CN(S(=O)(=O)Cc4ccccc4)CCCCN3[C@H]2CO)cc1`: the inhibition was 30.3% (active). Regarding `COc1ccccc1C#Cc1ccc([C@H]2[C@H](CO)N3CCCCN(C(=O)C4CCC4)C[C@@H]23)cc1`, the inhibition was 105% (active). As to `CNC[C@@H]1Oc2cc(C#CCC3CCCC3)ccc2S(=O)(=O)N([C@H](C)CO)C[C@H]1C`, the inhibition was 105% (active). As for `COc1cccc(S(=O)(=O)N2CCCCN3[C@H](CO)[C@H](c4ccc(C#CC5CC5)cc4)[C@H]3C2)c1`, the inhibition was 104% (active). As to `C[C@@H]1CN([C@H](C)CO)S(=O)(=O)c2ccc(C#CCC3CCCC3)cc2O[C@H]1CN(C)C(=O)CC1CC1`, the inhibition was 103% (active).

In the case of `COc1ccc(C#Cc2cnc3c(c2)C(=O)N([C@@H](C)CO)C[C@H](C)[C@@H](CN(C)C(C)=O)O3)cc1`, the inhibition was 45.4% (active). With `N#C[C@@H]1[C@@H](c2ccc(C#Cc3cccc(F)c3)cc2)[C@@H](CO)N1C(=O)C1CCC1`, the inhibition was 22.8%. Under `C[C@@H]1CN([C@H](C)CO)C(=O)c2cc(C#CC3CCCCC3)cnc2O[C@@H]1CN(C)C(=O)NC1CCCC1` stands 75.6% (active); under `CC(C)C#Cc1ccc([C@H]2[C@H](CO)N3CCCCN(C(=O)NC(C)C)C[C@@H]23)cc1`, 50% (active). Take `C[C@H]1CN([C@@H](C)CO)S(=O)(=O)c2ccc(C3=CCCC3)cc2O[C@@H]1CN(C)Cc1ccccc1`: the inhibition is 103% (active).

Regarding `CN1C(=O)c2cc(NC(=O)Nc3ccccc3F)ccc2OC[C@H]2O[C@H](CC(=O)NCc3ccc(-c4ccccc4)cc3)CC[C@H]21`, the inhibition was 23%. Regarding `C[C@H](CO)N1C[C@H](C)[C@@H](CN(C)C(=O)C2CCCCC2)Oc2cc(-c3ccccc3)ccc2S1(=O)=O`, the inhibition is 33.8% (active).

For the compound `COc1cccc(C#Cc2ccc([C@@H]3[C@H](C#N)N[C@H]3CO)cc2)c1`, the inhibition is 61.1% (active). As to `C/C=C/c1ccc([C@H]2[C@@H](CNC(C)C)N(c3nc(CC)cs3)[C@H]2CO)cc1`, the inhibition was 103% (active).

For the compound `CCC(=O)N1CC[C@@H]2[C@@H](CO)N(C)c3ccc(-c4cccc(OC)c4)cc3[C@@H]21`, the inhibition is -5.88%. For `C[C@H](O)C#Cc1ccc([C@@H]2[C@H]3CN(S(=O)(=O)c4ccccc4)CCCCN3[C@H]2CO)cc1` the value was 25.4%; for `Cc1cccc(-c2ccc([C@H]3[C@@H](CO)N4CCCCN(Cc5cncnc5)C[C@H]34)cc2)c1`, 102% (active). Regarding `C[C@H](CO)N1C[C@H](C)[C@@H](CN(C)Cc2ccc(-c3ccccc3)cc2)Oc2ccc(NC(=O)CCC(F)(F)F)cc2CC1=O`, the inhibition was 105% (active). `CCCN(C)C[C@H]1Oc2cc(C#CC3CCCC3)ccc2S(=O)(=O)N([C@H](C)CO)C[C@@H]1C`: the inhibition is 105% (active). As for `CC(=O)N1CC[C@@H]2[C@H](CO)Nc3ccc(C#Cc4ccccc4F)cc3[C@@H]21`, the inhibition is 33.2% (active). Take `O=S(=O)(Cc1ccccc1)N1CCCCN2[C@@H](CO)[C@H](c3ccc(-c4ccccc4)cc3)[C@@H]2C1`: the inhibition is 106% (active). For the compound `O=C(C[C@@H]1C[C@H]2c3cc(NC(=O)C4CCC4)ccc3O[C@H]2[C@@H](CO)O1)NCc1ccc2c(c1)OCO2`, the inhibition was -13.1%. Turning to `CCCN(C)C[C@@H]1Oc2cc(C#Cc3ccc(F)cc3)ccc2S(=O)(=O)N([C@H](C)CO)C[C@H]1C`, the inhibition is 105% (active). For `C[C@H](CO)N1C[C@H](C)[C@H](CN(C)S(=O)(=O)c2cccc(F)c2)Oc2ncc(/C=C/c3ccccc3)cc2C1=O` the value was 76% (active); for `COCC#Cc1ccc([C@@H]2[C@H](CO)N3CCCCN(C(=O)CN(C)C)C[C@@H]23)cc1`, -6.74%.

On to `O=S(=O)(c1ccccc1)N1CC[C@@H]2[C@@H](CO)Nc3ccc(-c4ccccc4F)cc3[C@@H]21`, for which the inhibition is 23.8%.

In the case of `O=C(c1cccc(F)c1)N1CC[C@@H]2[C@@H](CO)Nc3ccc(C#Cc4cccc(F)c4)cc3[C@@H]21`, the inhibition is 105% (active). Consider `Cc1cccc(-c2ccc([C@@H]3[C@@H](CO)N4CCCCN(S(=O)(=O)c5cccs5)C[C@H]34)cc2)c1`, for which the inhibition is 95.2% (active).

For `CCCNC(=O)N(C)C[C@@H]1Oc2ncc(C#Cc3ccccc3F)cc2C(=O)N([C@@H](C)CO)C[C@H]1C`, the inhibition is 41.6% (active).

Consider `Cc1noc(C)c1S(=O)(=O)Nc1ccc2c(c1)C(=O)N([C@@H](C)CO)C[C@H](C)[C@@H](CN(C)C(=O)Nc1cccc3ccccc13)OCCCC[C@H](C)O2`, for which the inhibition is 13.2%.

For `C[C@H]1CN([C@@H](C)CO)C(=O)c2cccc(NS(=O)(=O)c3cn(C)cn3)c2O[C@@H]1CN(C)CC1CCCCC1`, the inhibition is 0.698%. Consider `C[C@@H]1CCCCO[C@@H](CN(C)Cc2ccc(Cl)c(Cl)c2)[C@H](C)CN([C@H](C)CO)C(=O)c2cc(NC(=O)Nc3ccc(F)cc3)ccc2O1`, for which the inhibition is 1.24%. Under `Cc1ccc(S(=O)(=O)Nc2ccc3c(c2)C(=O)N([C@H](C)CO)C[C@H](C)[C@H](CN(C)Cc2ccc(Cl)c(Cl)c2)O3)cc1` stands 104% (active); under `O=S(=O)(Cc1ccccc1)N1CCCCN2[C@@H](CO)[C@@H](c3ccc(-c4ccc(F)cc4)cc3)[C@@H]2C1`, 105% (active); under `O=C(c1cccc(F)c1)N1CCCCN2[C@H](CO)[C@H](c3ccc(-c4ccncc4)cc3)[C@H]2C1`, -0.739%. `COc1ccc(S(=O)(=O)Nc2ccc3c(c2)C(=O)N([C@H](C)CO)C[C@H](C)[C@H](CN(C)Cc2ccc(C(F)(F)F)cc2)O3)cc1`: the inhibition is 97.6% (active).

On to `CC(C)(O)C#Cc1ccc([C@@H]2[C@H](CO)N3CCCCN(C(=O)c4cccc(F)c4)C[C@@H]23)cc1`, for which the inhibition is 1.66%.

On to `Cc1ccc(S(=O)(=O)N(C)C[C@@H]2Oc3c(NC(=O)c4nc5ccccc5s4)cccc3C(=O)N([C@H](C)CO)C[C@@H]2C)cc1`, for which the inhibition is 49% (active). As to `C[C@@H]1CN([C@@H](C)CO)S(=O)(=O)c2ccc(-c3ccncc3)cc2O[C@@H]1CN(C)C(=O)Nc1ccc(F)cc1`, the inhibition was 21.8%. On to `CS(=O)(=O)N1[C@@H](C#N)[C@H](c2ccc(C#CC3CCCCC3)cc2)[C@@H]1CO`, for which the inhibition was 75.2% (active).

Turning to `C[C@H](CO)N1C[C@H](C)[C@@H](CN(C)Cc2ccncc2)Oc2cc(Br)ccc2S1(=O)=O`, the inhibition is 51.2% (active). As for `C[C@@H]1CN([C@@H](C)CO)C(=O)c2cc(NC(=O)Cc3ccccc3)ccc2O[C@@H]1CN(C)Cc1ccc(Oc2ccccc2)cc1`, the inhibition is 104% (active). Under `COc1cccc(S(=O)(=O)Nc2ccc3c(c2)[C@H]2C[C@H](CC(=O)NCc4ccc(Cl)cc4)O[C@H](CO)[C@H]2O3)c1` stands 4.86%.

Values taken from PubChem BioAssay AID651744 (Broad Institute, 2012).
